Measurements reported in PubChem BioAssay (EPA / NIEHS).
Active and inactive are the calls of the source. How the source made its calls: active means hit-call score of the fitted dose curve at least 0.9, where 1 is the maximum; inactive means score below 0.9.

Experiment: CEETOX_H295R_OHPREG: CeeTox H295R High-throughput Steroidogenesis Assay for OH-Pregnenolone (OHPREG) (AID 2283434)
Conditions: actives raise or lower the signal
In short: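 H295R, 10 uM forskolin pre-stim 48 h; test chemical 48 h, 0.1% DMSO final. MTBE extraction, reverse-phase C18 HPLC-ESI+ MS/MS of medium. Gain/loss vs DMSO; viability by MTT in same wells.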
In the case of `CC(Cc1ccc(C(C)(C)C)cc1)CN1C[C@@H](C)O[C@@H](C)C1` (some centres undefined), the AC50 is reported as 45.4 nM (active).
In the case of `O=CNC(N1CCN(C(NC=O)C(Cl)(Cl)Cl)CC1)C(Cl)(Cl)Cl` (centres undefined), the outcome is reported as “inactive”.
With `c1ccc(Nc2ccc3ccccc3c2)cc1` the outcome was “inactive”.
For `Cc1ccc(OP(=O)(Oc2ccc(C)cc2)Oc2ccc(C)cc2)cc1` (tested in a mixture with another compound), the outcome was “inactive”.

Experiment: CEETOX_H295R_OHPROG: CeeTox H295R High-throughput Steroidogenesis Assay for OH-Progesterone (OHPROG) (AID 2283435);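 on AC50: human adrenal H295R cells primed 48 h with 10 µM forskolin; 17alpha-hydroxyprogesterone secreted into medium measured by HPLC-MS/MS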
Conditions: actives raise or lower the signal
In short: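 Human adrenocortical H295R cells, passage 10 or lower, were treated with chemical for 48 h after forskolin priming, and hormone output in the medium was quantified by LC-MS/MS.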
In the case of `CC(Cc1ccc(C(C)(C)C)cc1)CN1C[C@@H](C)O[C@@H](C)C1` (some centres undefined), the AC50 is reported as 316 nM (active).
With `O=CNC(N1CCN(C(NC=O)C(Cl)(Cl)Cl)CC1)C(Cl)(Cl)Cl` (centres undefined) the outcome was “inactive”.
In the case of `c1ccc(Nc2ccc3ccccc3c2)cc1`, the AC50 is reported as 5240 nM (active).
For `Cc1ccc(OP(=O)(Oc2ccc(C)cc2)Oc2ccc(C)cc2)cc1` (tested in a mixture with another compound), the outcome was “inactive”.

Experiment: CEETOX_H295R_CORTIC: CeeTox H295R High-throughput Steroidogenesis Assay for Corticosterone (CORTIC) (AID 2283437);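 further: corticosterone secreted into medium quantified by mass spectrometry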
Conditions: actives raise or lower the signal
In short: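 48 h forskolin (10 uM) prestim, then 48 h chemical exposure, final DMSO 0.1%. Readout: corticosterone in medium by LC-MS/MS after MTBE extraction. Gain/loss fit vs DMSO; MTT viability in same wells.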
For `CC(Cc1ccc(C(C)(C)C)cc1)CN1C[C@@H](C)O[C@@H](C)C1` (some centres undefined), the outcome was “inactive”.
With `O=CNC(N1CCN(C(NC=O)C(Cl)(Cl)Cl)CC1)C(Cl)(Cl)Cl` (centres undefined) the outcome was “inactive”.
With `c1ccc(Nc2ccc3ccccc3c2)cc1` the outcome was “inactive”.
With `Cc1ccc(OP(=O)(Oc2ccc(C)cc2)Oc2ccc(C)cc2)cc1` (tested in a mixture with another compound) the outcome was “inactive”.

Experiment: CEETOX_H295R_CORTISOL: CeeTox H295R High-throughput Steroidogenesis Assay for Cortisol (AID 2283438);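 further: cortisol secreted into medium quantified by LC-MS/MS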
Conditions: actives raise or lower the signal
In short: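 Steroidogenesis in H295R, per modified OECD 456: 48 h forskolin (10 uM), then 48 h exposure, 0.1% DMSO. Cortisol by extraction and tandem MS; viability by MTT (570/650 nm); cytotoxic chemicals diluted and re-tested.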
For `CC(Cc1ccc(C(C)(C)C)cc1)CN1C[C@@H](C)O[C@@H](C)C1` (some centres undefined), the AC50 was 39500 nM (active).
In the case of `O=CNC(N1CCN(C(NC=O)C(Cl)(Cl)Cl)CC1)C(Cl)(Cl)Cl` (centres undefined), the outcome is reported as “inactive”.
In the case of `c1ccc(Nc2ccc3ccccc3c2)cc1`, the outcome is reported as “inactive”.
For `Cc1ccc(OP(=O)(Oc2ccc(C)cc2)Oc2ccc(C)cc2)cc1` (tested in a mixture with another compound), the outcome was “inactive”.

Experiment: CEETOX_H295R_DOC: CeeTox H295R High-throughput Steroidogenesis Assay for DOC (AID 2283439)
Conditions: actives raise or lower the signal
In short: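 H295R, fsk 10 uM ×48 h pre, cmpd ×48 h (0.1% DMSO). Media → MTBE extr. → LC-MS/MS, DOC. Bidirectional fit vs DMSO; MTT viability same wells, re-test diluted if <70%.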
With `CC(Cc1ccc(C(C)(C)C)cc1)CN1C[C@@H](C)O[C@@H](C)C1` (some centres undefined) the AC50 was 9920 nM (active).
For `O=CNC(N1CCN(C(NC=O)C(Cl)(Cl)Cl)CC1)C(Cl)(Cl)Cl` (centres undefined), the outcome was “inactive”.
In the case of `c1ccc(Nc2ccc3ccccc3c2)cc1`, the outcome is reported as “inactive”.
For `Cc1ccc(OP(=O)(Oc2ccc(C)cc2)Oc2ccc(C)cc2)cc1` (tested in a mixture with another compound), the outcome was “inactive”.

Experiment: CEETOX_H295R_PROG: CeeTox H295R High-throughput Steroidogenesis Assay for Progesterone (PROG) (AID 2283442);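 on AC50: human H295R adrenal cells primed with 10 µM forskolin before dosing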
Conditions: actives raise or lower the signal
In short: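 Progesterone read-out: HPLC-MS/MS on MTBE extracts of conditioned medium after 48 h chemical exposure of forskolin-primed (10 uM, 48 h) H295R cells. Gain or loss of signal was fitted relative to DMSO baseline.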
With `CC(Cc1ccc(C(C)(C)C)cc1)CN1C[C@@H](C)O[C@@H](C)C1` (some centres undefined) the AC50 was 53 nM (active).
For `O=CNC(N1CCN(C(NC=O)C(Cl)(Cl)Cl)CC1)C(Cl)(Cl)Cl` (centres undefined), the outcome was “inactive”.
With `c1ccc(Nc2ccc3ccccc3c2)cc1` the outcome was “inactive”.
For `Cc1ccc(OP(=O)(Oc2ccc(C)cc2)Oc2ccc(C)cc2)cc1` (tested in a mixture with another compound), the outcome was “inactive”.
